Experiments:
[1] = biological target: T1, Tyrosine-protein kinase ITK/TSK (Homo sapiens) (UniProt Q08881); conditions: at 10 µM
T1 sequence (whole entry): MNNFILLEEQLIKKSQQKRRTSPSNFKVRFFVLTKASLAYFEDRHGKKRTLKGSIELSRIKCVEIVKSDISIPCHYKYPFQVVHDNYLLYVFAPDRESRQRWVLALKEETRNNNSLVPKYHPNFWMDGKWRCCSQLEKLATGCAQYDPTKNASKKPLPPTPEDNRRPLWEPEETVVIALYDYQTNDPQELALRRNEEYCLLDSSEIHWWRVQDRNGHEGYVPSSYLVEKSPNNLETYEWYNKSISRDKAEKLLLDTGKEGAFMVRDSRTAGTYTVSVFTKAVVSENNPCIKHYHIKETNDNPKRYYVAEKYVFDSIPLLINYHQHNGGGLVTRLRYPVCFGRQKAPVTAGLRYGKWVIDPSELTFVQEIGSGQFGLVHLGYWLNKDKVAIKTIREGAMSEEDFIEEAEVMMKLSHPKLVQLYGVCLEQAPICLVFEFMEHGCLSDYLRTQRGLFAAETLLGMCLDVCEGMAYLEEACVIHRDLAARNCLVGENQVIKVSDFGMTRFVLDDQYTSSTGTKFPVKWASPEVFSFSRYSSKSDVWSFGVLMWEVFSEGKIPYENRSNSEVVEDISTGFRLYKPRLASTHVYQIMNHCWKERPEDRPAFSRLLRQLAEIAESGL

[2] = biological target: Tyrosine-protein kinase JAK2 (Homo sapiens) (UniProt O60674); conditions: at 1 µM
[3] = biological target: Tyrosine-protein kinase JAK2 (Homo sapiens) (UniProt O60674); conditions: at 10 µM
[4] = biological target: T2, Tyrosine-protein kinase JAK3 (Homo sapiens) (UniProt P52333); conditions: at 1 µM
T2 sequence (whole entry): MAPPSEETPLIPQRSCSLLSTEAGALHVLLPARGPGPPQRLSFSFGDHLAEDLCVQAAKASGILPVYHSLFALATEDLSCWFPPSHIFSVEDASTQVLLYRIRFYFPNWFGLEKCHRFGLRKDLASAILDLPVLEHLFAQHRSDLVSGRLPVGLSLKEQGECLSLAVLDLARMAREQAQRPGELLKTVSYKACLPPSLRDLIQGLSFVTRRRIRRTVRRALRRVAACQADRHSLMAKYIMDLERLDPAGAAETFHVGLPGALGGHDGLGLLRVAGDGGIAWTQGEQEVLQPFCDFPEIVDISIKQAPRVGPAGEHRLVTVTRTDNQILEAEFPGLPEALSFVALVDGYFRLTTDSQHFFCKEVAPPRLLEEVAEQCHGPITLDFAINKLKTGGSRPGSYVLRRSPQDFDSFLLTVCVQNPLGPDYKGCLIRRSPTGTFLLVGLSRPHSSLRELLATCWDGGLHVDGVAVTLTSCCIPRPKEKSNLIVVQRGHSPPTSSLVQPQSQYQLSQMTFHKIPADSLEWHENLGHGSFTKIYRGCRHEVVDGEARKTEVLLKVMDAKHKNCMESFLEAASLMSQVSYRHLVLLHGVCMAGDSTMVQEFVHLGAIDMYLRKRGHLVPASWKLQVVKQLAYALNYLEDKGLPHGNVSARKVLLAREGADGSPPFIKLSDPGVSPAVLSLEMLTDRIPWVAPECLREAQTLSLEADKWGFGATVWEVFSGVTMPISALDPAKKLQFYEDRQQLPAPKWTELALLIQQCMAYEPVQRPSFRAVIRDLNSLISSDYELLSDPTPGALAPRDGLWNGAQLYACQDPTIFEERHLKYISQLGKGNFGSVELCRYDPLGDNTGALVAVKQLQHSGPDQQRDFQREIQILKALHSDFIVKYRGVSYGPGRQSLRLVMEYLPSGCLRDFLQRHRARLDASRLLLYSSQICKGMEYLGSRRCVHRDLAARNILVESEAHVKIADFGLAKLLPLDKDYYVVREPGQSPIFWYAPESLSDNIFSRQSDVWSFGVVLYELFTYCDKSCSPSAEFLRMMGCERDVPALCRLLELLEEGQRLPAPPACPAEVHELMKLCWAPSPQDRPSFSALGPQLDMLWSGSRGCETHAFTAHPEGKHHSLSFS

[5] = biological target: T2, Tyrosine-protein kinase JAK3 (Homo sapiens); conditions: at 10 µM
[6] = biological target: Mitogen-activated protein kinase 8 (Homo sapiens) (UniProt P45983); conditions: at 1 µM
[7] = biological target: Mitogen-activated protein kinase 8 (Homo sapiens) (UniProt P45983); conditions: at 10 µM
[8] = biological target: Mitogen-activated protein kinase 9 (Homo sapiens) (UniProt P45984); conditions: at 1 µM
[9] = biological target: Mitogen-activated protein kinase 9 (Homo sapiens) (UniProt P45984); conditions: at 10 µM
[10] = biological target: Mitogen-activated protein kinase 10 (Homo sapiens) (UniProt P53779); conditions: at 1 µM
Sequence of Mitogen-activated protein kinase 10 (Homo sapiens) (P53779 whole entry): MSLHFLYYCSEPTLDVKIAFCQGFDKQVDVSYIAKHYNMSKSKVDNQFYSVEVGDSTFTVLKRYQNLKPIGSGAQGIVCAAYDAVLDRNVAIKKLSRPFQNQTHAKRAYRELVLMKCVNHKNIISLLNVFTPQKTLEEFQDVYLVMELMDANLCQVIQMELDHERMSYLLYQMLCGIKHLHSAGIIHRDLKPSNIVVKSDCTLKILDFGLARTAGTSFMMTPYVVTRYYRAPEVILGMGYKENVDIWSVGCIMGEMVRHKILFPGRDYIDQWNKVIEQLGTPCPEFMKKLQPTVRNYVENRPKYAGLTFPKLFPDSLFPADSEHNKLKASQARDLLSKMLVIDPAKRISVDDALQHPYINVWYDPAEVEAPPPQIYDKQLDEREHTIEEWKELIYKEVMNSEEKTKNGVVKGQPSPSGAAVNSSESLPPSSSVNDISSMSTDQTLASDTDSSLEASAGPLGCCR

Sequence of Mitogen-activated protein kinase 9 (Homo sapiens) (P45984 whole entry, looked up): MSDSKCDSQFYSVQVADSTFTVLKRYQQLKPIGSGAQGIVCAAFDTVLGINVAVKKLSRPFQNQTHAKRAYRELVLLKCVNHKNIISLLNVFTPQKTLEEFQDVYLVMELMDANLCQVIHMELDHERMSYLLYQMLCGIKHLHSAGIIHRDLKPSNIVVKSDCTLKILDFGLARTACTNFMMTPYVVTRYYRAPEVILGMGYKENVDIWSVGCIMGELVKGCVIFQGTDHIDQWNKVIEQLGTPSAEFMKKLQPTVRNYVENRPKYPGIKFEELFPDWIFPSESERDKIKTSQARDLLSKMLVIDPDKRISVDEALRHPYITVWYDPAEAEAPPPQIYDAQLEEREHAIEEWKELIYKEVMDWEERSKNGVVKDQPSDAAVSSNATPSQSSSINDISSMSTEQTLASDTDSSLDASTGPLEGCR
Sequence of Mitogen-activated protein kinase 8 (Homo sapiens) (P45983 whole entry): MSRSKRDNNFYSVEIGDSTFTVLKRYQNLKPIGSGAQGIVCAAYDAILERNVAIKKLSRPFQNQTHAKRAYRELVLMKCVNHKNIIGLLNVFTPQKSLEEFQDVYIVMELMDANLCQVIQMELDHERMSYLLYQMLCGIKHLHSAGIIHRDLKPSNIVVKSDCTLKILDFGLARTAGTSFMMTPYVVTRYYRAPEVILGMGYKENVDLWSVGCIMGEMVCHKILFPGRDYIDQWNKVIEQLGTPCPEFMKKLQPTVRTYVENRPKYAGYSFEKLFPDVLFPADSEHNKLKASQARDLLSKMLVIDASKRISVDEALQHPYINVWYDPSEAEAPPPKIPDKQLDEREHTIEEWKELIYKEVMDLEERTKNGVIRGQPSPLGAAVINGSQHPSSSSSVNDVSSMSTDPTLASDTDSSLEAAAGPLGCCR
Sequence of Tyrosine-protein kinase JAK2 (Homo sapiens) (O60674 whole entry): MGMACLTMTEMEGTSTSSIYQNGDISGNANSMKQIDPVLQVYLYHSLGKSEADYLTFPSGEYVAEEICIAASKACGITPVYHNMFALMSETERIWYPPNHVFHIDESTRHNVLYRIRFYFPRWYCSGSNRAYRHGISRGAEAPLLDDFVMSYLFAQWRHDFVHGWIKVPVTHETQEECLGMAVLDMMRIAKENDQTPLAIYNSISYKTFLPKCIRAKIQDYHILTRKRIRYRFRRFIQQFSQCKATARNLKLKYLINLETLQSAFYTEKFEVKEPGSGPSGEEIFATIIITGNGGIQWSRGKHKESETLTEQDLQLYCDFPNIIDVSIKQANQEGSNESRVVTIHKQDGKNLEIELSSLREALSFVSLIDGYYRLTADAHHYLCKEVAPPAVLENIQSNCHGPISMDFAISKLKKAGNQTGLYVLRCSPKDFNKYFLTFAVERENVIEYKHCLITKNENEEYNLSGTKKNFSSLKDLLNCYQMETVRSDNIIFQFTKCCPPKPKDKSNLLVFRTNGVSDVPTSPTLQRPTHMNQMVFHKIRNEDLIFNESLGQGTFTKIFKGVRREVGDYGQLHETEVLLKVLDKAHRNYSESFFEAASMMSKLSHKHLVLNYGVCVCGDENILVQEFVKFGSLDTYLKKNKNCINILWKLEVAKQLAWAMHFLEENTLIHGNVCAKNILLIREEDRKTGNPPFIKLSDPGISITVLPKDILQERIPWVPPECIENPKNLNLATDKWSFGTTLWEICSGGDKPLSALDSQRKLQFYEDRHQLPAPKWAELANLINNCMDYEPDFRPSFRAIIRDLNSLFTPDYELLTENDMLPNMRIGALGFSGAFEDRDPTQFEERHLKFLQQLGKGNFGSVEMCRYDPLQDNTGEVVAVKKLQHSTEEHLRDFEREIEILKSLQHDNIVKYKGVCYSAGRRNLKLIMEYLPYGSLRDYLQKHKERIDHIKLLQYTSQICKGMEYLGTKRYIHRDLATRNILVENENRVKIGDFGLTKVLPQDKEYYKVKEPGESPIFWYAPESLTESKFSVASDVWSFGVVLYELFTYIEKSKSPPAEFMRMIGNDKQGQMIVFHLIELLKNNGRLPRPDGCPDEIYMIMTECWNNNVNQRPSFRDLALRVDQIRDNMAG

Row | Structure (SMILES) | residual activity [1] | residual activity [2] | residual activity [3] | residual activity [4] | residual activity [5] | residual activity [6] | residual activity [7] | residual activity [8] | residual activity [9] | residual activity [10]
1 | COc1ccc(C(=O)Nc2sc3c(c2C(N)=O)CCCC3)cc1OC | 96% | 80% | 101% | 99% | 100% | 106% | 68% | 99% | 94% | 66%
2 | O=Nc1c(-c2c(O)[nH]c3ccccc23)[nH]c2ccccc12 | 1% | 92% | 11% | 21% | 2% | 63% | 70% | 55% | 17% | 7%
3 | COc1cc2ncnc(N3CCN(C(=O)Nc4ccc(Oc5ccccc5)cc4)CC3)c2cc1OC | 73% | 101% | 118% | 97% | 124% | 93% | 75% | 108% | 97% | 85%
4 | COc1cc2ncnc(Nc3ccc(NC(=O)c4ccccc4)cc3)c2cc1OC | 99% |  |  | 102% |  |  |  | 109% | 108% | 
5 | c1ccc(-c2n[nH]c3c2oc2ccccc23)cc1 | 66% |  |  | 92% | 70% |  |  |  |  | 59%
6 | O=C1Nc2ccc(Br)cc2/C1=C\c1cc2c([nH]1)CCCC2 |  | 105% | 99% | 108% | 101% | 114% | 114% | 101% |  | 
7 | COc1cc2ncnc(Nc3ccc(Oc4ccccc4)cc3)c2cc1OC |  | 118% | 148% | 93% | 113% | 106% | 110% | 121% | 98% | 83%
8 | Oc1n[nH]c2nnc(-c3c(-c4ccccc4)nn4ccccc34)cc12 | 102% | 99% | 102% | 104% | 100% | 96% | 87% | 93% | 92% | 52%
9 | CC(C)n1cnc2c(NCc3ccccc3)nc(NCCCO)nc21 | 96% | 101% | 103% | 111% | 108% | 104% | 95% | 98% | 99% | 57%
10 | CCN(CC)CCCCN1c2ccccc2Oc2ccc(Cl)cc21 | 102% | 107% | 138% | 110% | 142% | 113% | 91% | 106% | 104% | 111%
11 | Cc1cc2ncc(-c3ccccc3)nc2cc1C |  | 101% |  | 98% | 81% |  | 99% | 108% | 97% | 108%
12 | CO[C@H]1[C@@H](OC)C[C@H](C)[C@@H](OC)C2=CC(=O)C=C(NC(=O)/C(C)=C/C=C/[C@H](OC)[C@@H](OC(N)=O)/C(C)=C/[C@@H]1C)C2=O | 107% | 114% | 97% | 94% | 63% | 120% | 89% | 114% | 100% | 113%
13 | O=C1NC(=O)/C(=C\c2ccc3nccnc3c2)S1 | 91% | 108% | 94% | 86% | 67% | 104% | 87% | 108% | 96% | 89%
14 | COc1cc2ncc(-c3ccccc3)nc2cc1OC |  |  |  | 92% | 58% |  |  |  |  | 99%
15 | Cc1cncc2cccc(S(=O)(=O)N3CCCN(C(=O)CN)C[C@H]3C)c12 |  |  |  | 92% |  | 95% | 82% |  | 79% | 72%
16 | O=C1Nc2cc(Br)ccc2/C1=C1/Nc2ccccc2/C1=N\O | 9% | 68% | 58% | 20% | 21% | 93% | 85% | 79% | 89% | 38%
17 | N#C/C(=C(\N)Sc1ccc(N)cc1)c1ccccc1C(F)(F)F | 96% | 99% | 98% | 101% | 101% | 95% | 100% | 93% | 103% | 114%
18 | c1ccc(-c2n[nH]cc2-c2ccnc3ccccc23)nc1 | 104% | 94% | 109% |  |  |  |  | 109% | 99% | 79%
19 | c1ccc2c(-c3ccncc3)c[nH]c2c1 | 95% | 97% | 101% | 103% |  | 97% | 78% | 107% | 93% | 

Row | Structure (SMILES) | residual activity [1] | residual activity [2] | residual activity [3] | residual activity [4] | residual activity [5] | residual activity [6] | residual activity [7] | residual activity [8] | residual activity [9] | residual activity [10]
20 | O=C(O)c1ccc2c3c1cccc3c(=O)n1c3ccccc3nc21 | 94% | 100% | 40% | 46% | 9% | 105% | 79% | 83% | 55% | 78%
21 | Cc1cccc(-c2[nH]c(C(C)(C)C)nc2-c2ccc3c(c2)OCO3)n1 | 103% |  |  |  |  |  | 97% |  | 94% | 90%
22 | N#CC(C#N)=C(N)/C(C#N)=C/c1ccc(O)cc1 |  |  |  |  |  |  | 83% |  |  | 96%
23 | N#CCCc1ccc2c(c1)-c1[nH]c3ccc([N+](=O)[O-])cc3c1CC(=O)N2 | 52% |  |  |  | 66% |  |  |  |  | 67%
24 | COc1cc2ncnc(Nc3ccc(O)c(Br)c3)c2cc1OC | 71% | 102% | 55% | 93% | 57% | 96% | 54% | 99% | 78% | 51%
25 | CNc1cc2c(Nc3cccc(Br)c3)ncnc2cn1 | 87% | 70% | 56% | 96% | 78% | 100% | 97% | 98% | 92% | 97%
26 | COc1ccc(S(=O)(=O)N(CCO)c2ccccc2CN(C)C/C=C/c2ccc(Cl)cc2)cc1 | 94% | 102% | 131% | 116% | 104% | 95% | 85% | 92% | 97% | 82%
27 | Oc1ccc(-c2nc(-c3ccc(F)cc3)c(-c3ccncc3)[nH]2)cc1 | 98% | 101% | 112% | 108% | 93% | 99% | 79% | 69% | 12% | 10%
28 | COc1ccc(CNc2nc(N(CCO)CCO)nc3c2ncn3C(C)C)cc1 | 85% | 91% | 99% | 105% | 107% | 104% | 87% | 83% | 85% | 75%
29 | Cc1ccc(NC2=CC(=O)c3sc(C)nc3C2=O)cc1 | 101% | 97% | 104% | 113% | 107% | 112% | 92% | 100% | 106% | 83%
30 | O=C1NC(=O)c2c1c1c3ccccc3[nH]c1c1[nH]c3cc(Br)ccc3c21 | 97% | 97% | 106% | 94% | 96% | 110% | 98% | 110% | 121% | 77%
31 | CCN(CC)C(=O)c1ccc(Nc2nc(OCC3CCCCC3)c3nc[nH]c3n2)cc1 | 2% | 3% | -1% | 7% | 1% | 44% | -11% | 44% | 0% | 5%
32 | O=C1c2ccccc2-[n+]2ccc3c([nH]c4ccccc43)c21 | 93% | 95% | 101% | 109% |  | 97% | 87% | 92% | 106% | 71%
33 | CN(C)c1ccc(/C=C2\C(=O)Nc3ccccc32)cc1 | 65% | 115% | 83% | 86% | 32% | 106% | 93% | 102% | 98% | 110%
34 | N#Cc1cnc2cnc(NCc3cccnc3)cc2c1Nc1ccc(F)c(Cl)c1 | 48% | 96% | 94% | 82% | 81% |  |  | 95% | 97% | 
35 | COc1ccc(OC)c2c(=S)c3ccccc3[nH]c12 | 97% | 88% | 102% | 97% | 97% | 99% | 95% | 88% | 106% | 80%
36 | CC(=O)c1ccc(N2CCOCC2)cc1O | 97% | 102% | 96% | 102% | 105% | 104% | 80% | 101% | 103% | 88%
37 | CN(C)CCCn1cc(C2=C(c3c[nH]c4ccccc34)C(=O)NC2=O)c2ccccc21 |  | 121% | 90% |  |  | 111% |  |  |  | 117%
38 | Cc1cc(Nc2nc(-c3ccccc3)nc3ccccc23)n[nH]1 | 0% | 14% | 1% | 41% | 5% | 94% | 71% |  | 66% | 51%

Reference: ChEMBL document CHEMBL2218924, “A broad activity screen in support of a chemogenomic map for kinase signalling research and drug discovery” (Biochem J, 2013)
